Experiment [1] in a line: inhibitors of TNFa-induced NFkB p65 translocation, primary screen, imaging, HUVEC, MLSMR starter and 10KST1 sets (AID 438;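 active = inhibition above 20% together with a positive visual image hit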;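 note: compound added about 3h40 before a 20 min TNFalpha stimulation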;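 for inhibition: signal is the nuclear over cytoplasmic p65 intensity ratio per well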). As to conditions: HUVEC TNFa-induced p65 nuclear translocation; cell count: measured here: nuclei count (cytotoxicity indicator), at 2.08 µM; inhibition: at 2 µM, stronger effect = higher value, 0% TNFa-plus-vehicle, 100% no-TNFa wells.
Experiment [2] can be described thus: inhibitors of mutant huntingtin aggregation, primary screen, imaging, exon1htt(103Q)mCFP cells, high-content imaging (AID 483;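 active = visual image review flags a hit and inhibition of aggregation exceeds 20%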;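 note: compound exposure lasted 3 days before fixation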;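 for nuclei count: percent of the per-plate median nuclei count of sample wells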). The settings on record: exon1htt(103Q)mCFP cell line, aggregate imaging, at 2 µM; inhibition of aggregation: stronger effect = higher value; nuclei count: measured here: cell count, toxicity.
A short description of experiment [3]: inhibitors of E-selectin induction by TNFa, primary screen, imaging, HUVEC, immunofluorescence, MLSMR starter and 10KST1 sets (AID 487;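 active = visually confirmed hit in the image check and inhibition above 20%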;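 for inhibition: signal is fraction of cell area covered by stained E-selectin grains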;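 for nuclei count: 100% = median nuclei count of all wells on the same plate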). The settings on record: HUVEC TNFalpha-induced E-selectin immunofluorescence imaging, at 2 µM; inhibition: stronger effect = higher value; nuclei count: measured here: cell number, toxicity.
In experiment [4] the target is Voltage-gated potassium channel subunit beta-2 (Rattus norvegicus) (UniProt P62483). Briefly: KvBeta enzyme negative modulators, primary screen, biochemical, NADPH fluorescence (AID 622;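 active = fluorescence slope higher than the sample average by over 3 SD, cut at about -0.22 in these data, passing the limit was not always enough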;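 note: slope of raw intensity against log time taken from 70 to 1610 s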). As to conditions: recombinant KvBeta, 4-cyanobenzaldehyde reduction, at 10 µM, stronger effect = higher value.
Sequence of Voltage-gated potassium channel subunit beta-2 (Rattus norvegicus) (P62483 whole entry, looked up): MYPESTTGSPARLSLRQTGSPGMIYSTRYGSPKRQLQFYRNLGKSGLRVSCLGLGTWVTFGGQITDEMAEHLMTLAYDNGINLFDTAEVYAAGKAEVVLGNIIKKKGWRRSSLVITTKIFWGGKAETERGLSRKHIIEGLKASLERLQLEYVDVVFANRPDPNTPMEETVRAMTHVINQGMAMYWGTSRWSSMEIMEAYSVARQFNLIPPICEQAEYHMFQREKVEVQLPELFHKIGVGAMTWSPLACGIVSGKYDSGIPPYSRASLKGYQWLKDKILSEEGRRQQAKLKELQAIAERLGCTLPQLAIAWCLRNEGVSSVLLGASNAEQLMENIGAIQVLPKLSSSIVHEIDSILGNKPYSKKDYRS
Experiment [5] has the same target. Briefly: KvBeta positive modulators, primary screen, biochemical, NADPH fluorescence (AID 623).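 Note: fluorescence intensity change per second fitted from 20 to 320 s.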 The settings on record: Recombinant KvBeta, NADPH fluorescence decrease slope, 10 min; at 10 µM; stronger effect = lower value.
Experiment [6] deals with Alpha-2C adrenergic receptor (Homo sapiens) (UniProt P18825). Briefly: modulators of alpha2C/GIRK thallium flux, primary screen, cell-based, HEK293 alpha2C/GIRK1/2 (AID 624;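 active = fluorescence slope after compound addition differing from the mean of all screened samples at 99.7% confidence, in either direction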;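 note: slope of fluorescence ratio to pre-addition baseline per second over 15 to 24 s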). As to conditions: thallium flux BTC fluorescence, at 10 µM, actives lie on both sides.
Sequence of Alpha-2C adrenergic receptor (Homo sapiens) (P18825 whole entry, looked up): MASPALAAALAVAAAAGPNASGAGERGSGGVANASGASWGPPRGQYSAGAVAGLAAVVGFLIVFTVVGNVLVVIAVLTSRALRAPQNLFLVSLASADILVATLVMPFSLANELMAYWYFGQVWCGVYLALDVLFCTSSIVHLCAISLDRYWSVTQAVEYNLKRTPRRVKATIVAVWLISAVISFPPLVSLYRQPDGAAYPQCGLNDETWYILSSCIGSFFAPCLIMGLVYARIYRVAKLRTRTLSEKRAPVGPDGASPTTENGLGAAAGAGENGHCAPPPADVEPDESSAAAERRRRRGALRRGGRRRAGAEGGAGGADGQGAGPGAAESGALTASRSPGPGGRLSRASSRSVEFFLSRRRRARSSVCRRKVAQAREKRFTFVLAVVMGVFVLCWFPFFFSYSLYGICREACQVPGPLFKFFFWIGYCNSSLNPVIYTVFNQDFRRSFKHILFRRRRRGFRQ
Experiment [7] is described as follows: inhibitors of Sendai virus-induced IRF3 signaling, primary screen, TLR/RLR signaling modifier project, cell-based, Sendai virus stimulus, luciferase, 10K MLSCN set (AID 602276;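 active = inhibition at or above 50% at 10 µM; inactive = inhibition below 50%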;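 note: firefly luciferase from ISG56 promoter only with Renilla not read in this screen; 0% = Sendai virus plus DMSO and 100% = medium plus DMSO without virus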). The settings on record: HEK293 RL24 IRF3 luciferase reporter, at 10 µM, stronger effect = higher value. A general note: In a reporter assay the amount or activity of a reporter protein is the signal.

Experiment [8] can be described thus: inhibitors of poly I:C-induced TLR3 signaling, primary screen, cell-based, poly I:C stimulus, luciferase, 10K MLSCN set (AID 602277;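 active = inhibition of the reporter signal at or above 50%; inactive = inhibition below 50%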). As to conditions: HEK293-TLR3 RL24 IRF3 luciferase reporter, at 10 µM, stronger effect = higher value.

Calls of active or inactive are those of the source.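 Rule for the calls, unless noted: active = NADPH fluorescence slope more negative than the mean of all samples by about 3 SD, 99.7% confidence; inactive = the rest.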

By inhibition is commonly meant the drop in the measured response relative to a control, in per cent.

As for `CCOCC(=O)Nc1ccc(S(=O)(=O)N2CCOCC2)cc1`, the cell count in experiment [1] turned out to be 283. Besides, the inhibition was -3.2% (inactive) in experiment [1], -6.7% (inactive) in experiment [3], 12% (inactive) in experiment [7] and 19.7% (inactive) in experiment [8]. In addition, the inhibition of aggregation in experiment [2] is 16.5% (inactive). Further, the nuclei count in experiment [2] was determined as 89.1%; in experiment [3] it was 73.9%. For the same molecule, in experiment [4], the fluorescence slope was -0.418 (inactive). In addition, the NADPH fluorescence slope in experiment [5] is 5.9e-06 (inactive). Moreover, the slope in experiment [6] is 0.00604 (inactive).

As to `CCn1c(SCc2cc(=O)[nH]c3ccccc23)nc2c1c(=O)n(C)c(=O)n2C`, in experiment [1], the cell count worked out at 350. The inhibition in experiment [1] was 1% (inactive); in experiment [3], -38.3% (inactive); in experiment [7], 4.21% (inactive); in experiment [8], 14.7% (inactive). In addition, in experiment [2], the inhibition of aggregation is -9.3% (inactive). The nuclei count in experiment [2] stood at 93.3%; in experiment [3] it was 99.2%. In experiment [4], the fluorescence slope was -0.336 (inactive). Also, in experiment [5], the NADPH fluorescence slope was -3.5e-05 (inactive). The slope in experiment [6] was 0.00504 (inactive).

Turning to `O=C(CSc1nc2cc(Cl)ccc2s1)N1CCN(C(=O)c2ccco2)CC1`, the cell count in experiment [1] was determined as 725. The inhibition was 2.4% (inactive) in experiment [1], -126% (inactive) in experiment [3], 21.6% (inactive) in experiment [7] and 27.6% (inactive) in experiment [8]. Besides, the inhibition of aggregation in experiment [2] was 15.7% (inactive). Besides, the nuclei count in experiment [2] was determined as 97.9%; in experiment [3] it was 141%. Further, in experiment [4], the fluorescence slope was -0.482 (inactive). Further, the NADPH fluorescence slope in experiment [5] was -5.8e-05 (inactive). In experiment [6], the slope is 0.00555 (inactive).

With `CCC(=O)c1ccc(OC(=O)c2ccc(Br)o2)cc1`, the cell count in experiment [1] turned out to be 354. Further, the inhibition was 6.8% (inactive) in experiment [1], -84.3% (inactive) in experiment [3], 10.9% (inactive) in experiment [7] and 9.67% (inactive) in experiment [8]. Moreover, in experiment [2], the inhibition of aggregation is -19.7% (inactive). In addition, the figures for the nuclei count in experiment [2] and in experiment [3] were 99.8% and 112%, respectively. Further, the fluorescence slope in experiment [4] was -0.605 (inactive). In addition, in experiment [5], the NADPH fluorescence slope is -3e-05 (inactive). Also, the slope in experiment [6] was 0.00383 (inactive).

On to `O=C(CSc1nnnn1C1CCCC1)NCc1ccc2c(c1)OCO2`, for which the cell count in experiment [1] was found to be 816. Also, the inhibition was -13.2% (inactive) in experiment [1], -15.5% (inactive) in experiment [3], 1% (inactive) in experiment [7] and 22.3% (inactive) in experiment [8]. In addition, in experiment [2], the inhibition of aggregation is 3% (inactive). The nuclei count was 87.9% in experiment [2] and 138% in experiment [3]. Besides, the fluorescence slope in experiment [4] is -0.475 (inactive). Also, the NADPH fluorescence slope in experiment [5] is -4.8e-05 (inactive). In addition, the slope in experiment [6] is 0.00594 (inactive).

With `Cc1cc(NS(=O)(=O)c2ccc(NC(=O)COc3ccc(Cl)cc3)cc2)no1`, the cell count in experiment [1] is 361. Besides, the inhibition in experiment [1] was 0.4% (inactive); in experiment [3], -54.3% (inactive); in experiment [7] it was 13% (inactive); in experiment [8], 19.8% (inactive). Besides, the inhibition of aggregation in experiment [2] was -9.7% (inactive). The nuclei count in experiment [2] turned out to be 118%; in experiment [3] it was 122%. Also, in experiment [4], the fluorescence slope is -0.292 (inactive). Besides, in experiment [5], the NADPH fluorescence slope is -6.7e-05 (inactive). For the same molecule, the slope in experiment [6] was 0.00576 (inactive).

As for `OC(CN1CCCCC1)Cn1c(C(F)(F)F)nc2ccccc21` (centres undefined), in experiment [1], the cell count amounted to 730. Further, the inhibition in experiment [1] is -17.7% (inactive); in experiment [3], -98.5% (inactive); in experiment [7], 12.8% (inactive); in experiment [8] it was 24.9% (inactive). Moreover, the inhibition of aggregation in experiment [2] was 25.1% (inactive). The nuclei count in experiment [2] was found to be 122%; in experiment [3] it was 95.5%. In experiment [4], the fluorescence slope was -0.362 (inactive). Also, the NADPH fluorescence slope in experiment [5] was -7.1e-05 (inactive). The slope in experiment [6] is 0.00651 (inactive).

As to `CN(C(=O)c1ccc(S(=O)(=O)NC2CCCC2)cc1)C1CCCCC1`, the cell count in experiment [1] came out at 685. For the same molecule, the inhibition in experiment [1] was 2% (inactive); in experiment [3], -141% (inactive); in experiment [7], -13.3% (inactive); in experiment [8], -0.726% (inactive). For the same molecule, the inhibition of aggregation in experiment [2] was -3.6% (inactive). Further, the nuclei count turned out to be 103% in experiment [2] and 117% in experiment [3]. For the same molecule, the fluorescence slope in experiment [4] is -0.455 (inactive). Moreover, the NADPH fluorescence slope in experiment [5] is 1.5e-05 (inactive). The slope in experiment [6] was 0.0047 (inactive).

For the molecule `O=C(c1ccc(Br)cc1)N1CCN(S(=O)(=O)c2ccccc2)CC1`, the cell count in experiment [1] came to 556. Also, the inhibition is -5.1% (inactive) in experiment [1], -43.3% (inactive) in experiment [3], -3.58% (inactive) in experiment [7] and 20% (inactive) in experiment [8]. For the same molecule, in experiment [2], the inhibition of aggregation was 3.3% (inactive). Also, the nuclei count in experiment [2] stood at 66.6%; in experiment [3], 106%. Also, the fluorescence slope in experiment [4] is -0.588 (inactive). Further, in experiment [5], the NADPH fluorescence slope was -9.2e-07 (inactive). Further, the slope in experiment [6] was 0.00631 (inactive).

In the case of `O=C(O)C1CCCN1c1ncnc2c1oc1ccccc12` (centres undefined), the cell count in experiment [1] worked out at 626. Moreover, the inhibition is -4.4% (inactive) in experiment [1], 22.9% (inactive) in experiment [3], 5.71% (inactive) in experiment [7] and 5.35% (inactive) in experiment [8]. For the same molecule, the inhibition of aggregation in experiment [2] was 11.5% (inactive). The nuclei count is 101% in experiment [2] and 96.9% in experiment [3]. Moreover, in experiment [4], the fluorescence slope was -0.503 (inactive). For the same molecule, the NADPH fluorescence slope in experiment [5] was -1.8e-05 (inactive). The slope in experiment [6] is 0.00455 (inactive).

As to `O=C(c1sc2ccccc2c1Cl)N(Cc1cccs1)C1CCS(=O)(=O)C1` (centres undefined), the cell count in experiment [1] was 677. The inhibition in experiment [1] was 4.4% (inactive); in experiment [3] it was 10.4% (inactive); in experiment [7] it was 10.4% (inactive); in experiment [8], 32.5% (inactive). In experiment [2], the inhibition of aggregation is 17.9% (inactive). For the same molecule, the values for the nuclei count in experiment [2] and in experiment [3] were 90.3% and 108%, respectively. Also, in experiment [4], the fluorescence slope is -0.579 (inactive). For the same molecule, the NADPH fluorescence slope in experiment [5] was -2.7e-05 (inactive). Further, the slope in experiment [6] is 0.00741 (inactive).

For `O=C(NCCN1CCCCCC1)c1ccc(N2CCCC2=O)cc1`, the cell count in experiment [1] came out at 561. Moreover, the inhibition is -4.7% (inactive) in experiment [1], 60.4% (inactive) in experiment [3], 16.9% (inactive) in experiment [7] and 17.9% (inactive) in experiment [8]. In addition, in experiment [2], the inhibition of aggregation is 23.6% (inactive). Besides, the figures for the nuclei count in experiment [2] and in experiment [3] were 84.5% and 24.3%, respectively. For the same molecule, the fluorescence slope in experiment [4] is -0.406 (inactive). For the same molecule, the NADPH fluorescence slope in experiment [5] was -4.1e-05 (inactive). Moreover, the slope in experiment [6] is 0.00534 (inactive).

As for `CC(C)CCN(C)C1CCN(S(=O)(=O)c2ccc(F)cc2)CC1`, the cell count in experiment [1] came out at 638. For the same molecule, the inhibition was 0.8% (inactive) in experiment [1], -35.4% (inactive) in experiment [3], 10.6% (inactive) in experiment [7] and 40.9% (inactive) in experiment [8]. Moreover, the inhibition of aggregation in experiment [2] was -2.4% (inactive). Besides, the results for the nuclei count in experiment [2] and in experiment [3] were 82.9% and 121%, respectively. For the same molecule, the fluorescence slope in experiment [4] was -0.543 (inactive). The NADPH fluorescence slope in experiment [5] is 1.3e-05 (inactive). Moreover, the slope in experiment [6] is 0.00577 (inactive).

Regarding `NC(=O)C1CCN(c2nc(-c3ccccc3)nc3ccccc23)CC1`, the cell count in experiment [1] is 554. For the same molecule, the inhibition in experiment [1] is -15.4% (inactive); in experiment [3] it was 49.5% (inactive); in experiment [7], 10% (inactive); in experiment [8], 8.01% (inactive). Moreover, the inhibition of aggregation in experiment [2] is 2% (inactive). Also, the nuclei count in experiment [2] turned out to be 116%; in experiment [3] it was 92.8%. The fluorescence slope in experiment [4] was -0.46 (inactive). The NADPH fluorescence slope in experiment [5] was -6.1e-05 (inactive). Also, the slope in experiment [6] was 0.00467 (inactive).

Values taken from PubChem BioAssay.
